Calls of active or inactive are those of the source. How the source made its calls: active means hit-call score of the fitted dose curve at least 0.9, where 1 is the maximum; inactive means score below 0.9.
Read-out: Transforming growth factor beta 1 (TGFb1), TGFB1 (gene 7040)
Assay: BSK_BE3C_TGFb1: BioMAP Diversity Plus: BE3C Assay for Transforming growth factor beta 1 (TGFb1) Biomarker Activity (AID 2283036;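 further: TGF-b1 protein level measured by ELISA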)
Conditions: primary human bronchial epithelial cells; actives raise or lower the signal
In short: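 Bronchial epithelial primary cells are treated with test chemical, then TGF-b1 is quantified by ELISA after 24 hours. Values derive from bidirectional fitting against DMSO, with cytotoxicity checked by SRB staining in parallel cultures.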

Compound	outcome
O=Cc1ccccc1C=O	inactive
c1ccc2occc2c1	inactive
CC(C)NCC(O)c1ccc(O)c(O)c1 (configuration not stated)	inactive
C/C=C/C=C/C(=O)O	inactive
CC1=C(C)S(=O)(=O)CCS1(=O)=O	inactive
CCCCC(CC)COC(=O)CCCCCCCC(=O)OCC(CC)CCCC (configuration not stated)	inactive
O=C1OC(c2ccc(O)cc2)(c2ccc(O)cc2)c2ccccc21	inactive

Read-out: Plasminogen activator inhibitor-1 (PAI1), SERPINE1 (gene 5054)
Assay: BSK_BE3C_PAI1: BioMAP Diversity Plus: BE3C Assay for Plasminogen activator inhibitor-1 (PAI1) Biomarker Activity (AID 2283037)
Conditions: primary human bronchial epithelial cells; actives raise or lower the signal
In short: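 Values derive from bidirectional fitting against DMSO baseline of PAI-1 levels, measured by ELISA in human bronchial epithelial cells 24 h after compound addition.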

Compound	outcome	AC50
O=C1O[C@H]([C@H](O)CO)C(O)=C1O	inactive	–
O=C(O)CC(O)(CC(=O)O)C(=O)O	inactive	–
CCCCCCCCCCCCCCOS(=O)(=O)O	–	20 µM (active)
CN(C)CCCN(C)CCCN(C)C	inactive	–
Cn1cnc2c1c(=O)[nH]c(=O)n2C	inactive	–
N[C@@H](Cc1c[nH]c2ccccc12)C(=O)O	inactive	–
CO[C@@H]1COCC[C@@H]1N[C@@H]1CC[C@@](C(=O)N2CCc3ncc(C(F)(F)F)cc3C2)(C(C)C)C1	inactive	–
CC(C)c1cccc(C(C)C)c1	inactive	–
CC(=O)O	inactive	–
NC(=Nc1ccccc1)Nc1ccccc1	inactive	–
CC(=O)S[C@H](C(=O)N[C@H]1Cc2ccccc2[C@H]2CCC[C@@H](C(=O)O)N2C1=O)C(C)C	inactive	–
OCC(CO)n1cnc(-c2ccc(F)cc2)c1-c1ccnc(Oc2ccccc2)n1	–	1.29 µM (active)
CCCCc1nc2cccnc2n1Cc1ccc(-c2ccccc2-c2nnn[nH]2)cc1	inactive	–
O=C1NC(=O)C(c2ccccc2)(c2ccccc2)N1	inactive	–
Nc1nc(=S)c2[nH]cnc2[nH]1	inactive	–
COC(=O)[C@H]1[C@H]2C[C@@H]3c4[nH]c5cc(OC)ccc5c4CCN3C[C@H]2C[C@@H](OC(=O)c2cc(OC)c(OC)c(OC)c2)[C@@H]1OC	inactive	–
CCCC[C@H]1CN(CC2CCOCC2)C(=O)OC12CCN(C1(C)CCN(C(=O)c3c(C)ncnc3C)CC1)CC2	inactive	–
O=C(O)c1cccnc1	inactive	–
O=C(Oc1ccccc1)c1cccc(C(=O)Oc2ccccc2)c1	inactive	–
O=C1c2c(O)cccc2Cc2cccc(O)c21	inactive	–
COc1ccc(C(=O)Nc2nc3ccccc3c(NCc3ccccc3)c2C#N)cc1	inactive	–
O=[Si]=O	inactive	–
COC(=O)CCC(=O)OC	inactive	–
O=Cc1ccccc1C=O	inactive	–
c1ccc2occc2c1	inactive	–
CC(C)NCC(O)c1ccc(O)c(O)c1 (configuration not stated)	inactive	–
C/C=C/C=C/C(=O)O	inactive	–
CC1=C(C)S(=O)(=O)CCS1(=O)=O	inactive	–
CCCCC(CC)COC(=O)CCCCCCCC(=O)OCC(CC)CCCC (configuration not stated)	inactive	–
O=C1OC(c2ccc(O)cc2)(c2ccc(O)cc2)c2ccccc21	inactive	–

From PubChem BioAssay (EPA / NIEHS)
